Data taken from PubChem BioAssay.
Active and inactive are the calls of the source.

Experiments:
[1] = E. coli DRC41 culture turbidity changes, primary screen, E. coli filamentation inducer project, strain DRC41, OD650, 48 h (AID 1152);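 also: E. coli MC1000 strain DRC41 lacking acrAB efflux pump and sulA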; settings: E. coli DRC41 (acrAB sulA), higher = more signal, called active from +8 up or from −8 down
[2] = small-molecule binders of probe aLefty1, primary screen, biochemical, small-molecule microarray, 635/667 nm fluorescence (AID 1153); settings: higher = more signal;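 also: score merges spot fluorescence with signal-to-noise ratio from the scanned slide images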
[3] = PSAC antagonists in infected red cells, primary screen, cell-based, P. falciparum Indochina, OD700, 1 h (AID 1154); settings: P. falciparum Indochina infected RBC osmotic lysis, higher = more signal, called active from +8 up or from −8 down
[4] = PSAC antagonists in infected red cells, primary screen, cell-based, P. falciparum Indochina, OD700, 2 h (AID 1155);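 also: lysis reports solute entry through the parasite surface anion channel PSAC; channel blockers reduce lysis of infected cells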; settings: P. falciparum Indochina infected erythrocytes, osmotic lysis OD700; higher = more signal, called active from +8 up or from −8 down
[5] = osmotic lysis modulators in infected erythrocytes, primary screen, PSAC antagonist project, cell-based, P. falciparum Indochina, OD700, 3 h (AID 1156); settings: higher = more signal, called active from +8 up or from −8 down
[6] = PSAC antagonists in infected red cells, primary screen, cell-based, P. falciparum Indochina, OD700, 18 h (AID 1157); settings: P. falciparum Indochina infected erythrocytes, osmotic lysis OD700, 18 h; higher = more signal, called active from +8 up or from −8 down
[7] = modulators of S6 phosphorylation in cells, primary screen, cell-based, A549, cytoblot, luminescence, serum-stimulated (AID 1158); settings: A549 phospho-S6 cytoblot, 5 h, higher = more signal;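 also: serum-stimulated A549 lung adenocarcinoma cells; signal is phosphorylated S6 detected by cytoblot immunostaining with HRP secondary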
[8] = target: NADPH oxidase 2 (Homo sapiens) (UniProt P04839); experiment: NOX2-dependent H2O2 signal modulators, primary screen, NOX inhibitor project, cell-based, HEK293-NOX2, PMA-stimulated, Amplex Red fluorescence (AID 1159); settings: 45 min, higher = more signal, called active from +8 up or from −8 down; also: test concentration not given here
Chain of NADPH oxidase 2 (Homo sapiens) (P04839 whole entry, looked up): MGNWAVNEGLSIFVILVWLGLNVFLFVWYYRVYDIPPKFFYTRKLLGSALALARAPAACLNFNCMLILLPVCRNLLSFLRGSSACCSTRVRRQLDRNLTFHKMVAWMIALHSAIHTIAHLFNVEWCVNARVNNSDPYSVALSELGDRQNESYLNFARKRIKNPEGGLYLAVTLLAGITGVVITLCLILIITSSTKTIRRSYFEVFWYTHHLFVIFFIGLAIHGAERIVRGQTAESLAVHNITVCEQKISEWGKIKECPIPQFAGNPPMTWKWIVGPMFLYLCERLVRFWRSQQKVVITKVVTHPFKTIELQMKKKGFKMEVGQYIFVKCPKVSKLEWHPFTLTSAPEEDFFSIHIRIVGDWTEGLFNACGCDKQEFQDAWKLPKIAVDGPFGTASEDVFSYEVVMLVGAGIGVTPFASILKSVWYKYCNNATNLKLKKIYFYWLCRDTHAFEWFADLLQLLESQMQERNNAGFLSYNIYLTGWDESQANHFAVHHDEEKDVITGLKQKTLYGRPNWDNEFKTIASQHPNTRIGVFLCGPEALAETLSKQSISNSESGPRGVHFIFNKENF

[9] = target: NADPH oxidase 4 (Homo sapiens) (UniProt Q9NPH5); experiment: NOX4-dependent H2O2 signal modulators, primary screen, NOX inhibitor project, cell-based, HEK293-NOX4, tetracycline-induced, Amplex Red fluorescence (AID 1160); settings: 45 min, higher = more signal, called active from +8 up or from −8 down
Chain of NADPH oxidase 4 (Homo sapiens) (Q9NPH5 whole entry, looked up): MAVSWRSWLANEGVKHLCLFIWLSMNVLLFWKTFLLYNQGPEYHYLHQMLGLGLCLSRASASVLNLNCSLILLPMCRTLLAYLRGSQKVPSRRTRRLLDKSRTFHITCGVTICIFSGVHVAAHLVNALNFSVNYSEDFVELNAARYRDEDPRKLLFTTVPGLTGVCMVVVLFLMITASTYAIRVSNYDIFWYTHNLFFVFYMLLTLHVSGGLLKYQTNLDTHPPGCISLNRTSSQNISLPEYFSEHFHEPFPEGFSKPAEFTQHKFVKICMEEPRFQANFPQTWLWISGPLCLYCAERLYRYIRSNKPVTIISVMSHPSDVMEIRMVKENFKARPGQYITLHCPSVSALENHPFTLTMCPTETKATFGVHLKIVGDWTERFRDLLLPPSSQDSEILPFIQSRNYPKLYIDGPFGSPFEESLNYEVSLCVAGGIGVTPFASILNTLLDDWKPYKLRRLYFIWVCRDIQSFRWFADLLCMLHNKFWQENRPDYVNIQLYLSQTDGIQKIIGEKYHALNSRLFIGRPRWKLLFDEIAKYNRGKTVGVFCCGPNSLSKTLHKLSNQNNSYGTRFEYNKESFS

[10] = target: NADPH oxidase 5 (Homo sapiens) (UniProt Q96PH1); experiment: NOX5-dependent H2O2 signal modulators, primary screen, NOX inhibitor project, cell-based, HEK293-NOX5, Amplex Red fluorescence (AID 1161); settings: HEK293-NOX5, ionomycin, 45 min, higher = more signal
Chain of NADPH oxidase 5 (Homo sapiens) (Q96PH1 whole entry, looked up): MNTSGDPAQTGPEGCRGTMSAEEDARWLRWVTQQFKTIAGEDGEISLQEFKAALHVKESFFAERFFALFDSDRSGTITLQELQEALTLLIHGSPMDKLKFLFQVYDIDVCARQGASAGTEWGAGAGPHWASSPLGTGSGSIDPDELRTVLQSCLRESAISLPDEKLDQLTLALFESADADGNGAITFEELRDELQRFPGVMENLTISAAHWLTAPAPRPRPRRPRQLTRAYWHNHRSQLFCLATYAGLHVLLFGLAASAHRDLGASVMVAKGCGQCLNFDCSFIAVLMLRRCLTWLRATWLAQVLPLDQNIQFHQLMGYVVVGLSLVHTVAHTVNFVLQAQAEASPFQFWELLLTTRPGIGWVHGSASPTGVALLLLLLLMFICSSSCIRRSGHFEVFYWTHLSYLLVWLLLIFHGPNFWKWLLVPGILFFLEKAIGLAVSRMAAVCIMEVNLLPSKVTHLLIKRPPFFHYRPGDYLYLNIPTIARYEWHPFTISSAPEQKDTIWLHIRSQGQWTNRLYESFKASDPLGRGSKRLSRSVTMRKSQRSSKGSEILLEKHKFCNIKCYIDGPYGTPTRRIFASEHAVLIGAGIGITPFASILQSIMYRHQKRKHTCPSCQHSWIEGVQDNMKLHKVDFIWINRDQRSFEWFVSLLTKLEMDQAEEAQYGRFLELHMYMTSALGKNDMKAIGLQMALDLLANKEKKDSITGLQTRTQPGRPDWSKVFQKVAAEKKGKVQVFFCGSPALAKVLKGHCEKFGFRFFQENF

[11] = A549 cell viability effects, profiling panel, calcein-AM fluorescence, 48 h, basal (AID 1162); settings: higher = more signal; also: test concentration not given here
[12] = adipocyte viability effects, profiling panel, cell-based, 3T3-L1 adipocytes, calcein-AM fluorescence, 48 h, basal (AID 1163); settings: 3T3-L1 adipocytes viability, higher = more signal; also: test concentration not given here
[13] = HepG2 cell viability effects, profiling panel, calcein-AM fluorescence, 48 h, basal (AID 1164); settings: higher = more signal; also: test concentration not given here
[14] = MM1S cell viability effects, profiling panel, calcein-AM fluorescence, 48 h, basal (AID 1165); settings: higher = more signal;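 also: viability of MM1S multiple myeloma cells under basal unstimulated conditions; test concentration not given here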
[15] = basal RPMI8226 viability, no added stimulus, profiling panel, cell-based, calcein-AM fluorescence, 48 h, PK04 Diversity Set (AID 1166); settings: RPMI8226 myeloma viability, higher = more signal;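 also: cells grown under basal conditions without added stimulus; test concentration not given here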
[16] = basal HepG2 mitochondrial membrane potential changes, profiling panel, cell-based, JC-1 fluorescence, 24 h, 100 nL compound (AID 1167); settings: higher = more signal; also: test concentration not given here
[17] = basal 3T3-L1 adipocyte mitochondrial potential changes, profiling panel, cell-based, JC-1 fluorescence, 3T3-L1 adipocytes, 24 h, 100 nL compound (AID 1168); settings: JC-1 mitochondrial fluorescence, higher = more signal, called active from +8 up or from −8 down; also: test concentration not given here
[18] = basal RPMI8226 mitochondrial membrane potential changes, profiling panel, cell-based, JC-1 fluorescence, 24 h, 100 nL compound (AID 1169); settings: RPMI8226 myeloma, JC-1 mitochondrial potential fluorescence, higher = more signal; also: test concentration not given here
[19] = basal MM1S mitochondrial membrane potential changes, profiling panel, cell-based, JC-1 fluorescence, 24 h, 100 nL compound (AID 1170); settings: higher = more signal; also: test concentration not given here
[20] = A549 lung cancer cell viability effects, profiling panel, resazurin fluorescence, 24 h, PK04 Diversity Set (AID 1171); settings: higher = more signal, called active from +8 up or from −8 down; also: test concentration not given here

SMILES	z-score [1]	composite z-score [2]	z-score [3]	z-score [4]	z-score [5]	z-score [6]	z-score [7]	z-score [8]	z-score [9]	z-score [10]	z-score [11]	z-score [12]	z-score [13]	z-score [14]	z-score [15]	z-score [16]	z-score [17]	z-score [18]	z-score [19]	z-score [20]
C=CCC(OC(C)=O)[C@@H]1[C@@H](N(Cc2cccc3ccccc23)C(=O)c2cccc3ccccc23)c2cc(OCCCO)ccc2N1C(=O)Cc1ccc2ccccc2c1 (stereo not given in full)	-0.341 (inactive)	0.211	0.704 (inactive)	0.0473 (inactive)	1.02 (inactive)	0.334 (inactive)	0.326	-1.93 (inactive)	-0.859 (inactive)	-2.79	-0.612	-0.151	-0.663	0.0031	-1.9	2.09	-0.0423 (inactive)	0.00587	-0.00493	-0.0737 (inactive)
NC(=O)NCC#Cc1ccc2c(c1)[C@]1(C(=O)N2)[C@H](C(=O)N2CCCCCCC2)[C@H]2C(=O)O[C@H](c3ccccc3)[C@H](c3ccccc3)N2[C@@H]1c1ccc(O)cc1	-0.504 (inactive)	2.3	-0.268 (inactive)	-0.0915 (inactive)	-0.117 (inactive)	-0.0064 (inactive)	-0.602	1.67 (inactive)	0.541 (inactive)	1.15	-0.491	-0.542	-0.0358	-0.499	-0.193	-1.98	-0.35 (inactive)	-0.981	0.0512	-0.0116 (inactive)
Cc1c(-c2ccc(-c3ccc(Cl)c(Cl)c3)o2)nc(-c2ccccc2)c2c1CO[Si]2(C(C)C)C(C)C	-1.3 (inactive)	-0.101	0.311 (inactive)	-0.267 (inactive)	-0.803 (inactive)	-0.944 (inactive)	-0.298	-0.545 (inactive)	0.0324 (inactive)	-0.237	-0.719	-0.527	0.0118	-3.01	-3.96	-1.38	-0.313 (inactive)	-0.933	-1.66	0.525 (inactive)
COC(=O)[C@H](Cc1ccc(O)cc1)N1CC2=CCCC=C[C@@H]2[C@H]1[C@H](O)Cc1ccccc1	1.42 (inactive)	-0.149	3.23 (inactive)	-1.53 (inactive)	-0.241 (inactive)	-2.05 (inactive)	0.814	0.63 (inactive)	-3.8 (inactive)	-2.8	0.852	0.308	-0.231	-3.12	-0.833	-1.68	-0.501 (inactive)	-0.521	-1.58	0.481 (inactive)
CCCCN1CC=CC23O[C@@H]4C=CCOC(=O)[C@@H]4[C@H]2C(=O)N(C(CO)C(C)C)[C@@H]3C1=O (stereo not given in full)	-0.62 (inactive)	-0.0697	1.16 (inactive)	0.574 (inactive)	1.06 (inactive)	0.407 (inactive)	-0.272	0.835 (inactive)	0.17 (inactive)	1.88	-0.503	-1.13	-0.803	0.543	-0.42	-0.528	-0.713 (inactive)	0.184	-0.071	-0.519 (inactive)
CC(C)[C@@H](C(=O)O)n1cc(-c2ccccc2)nn1	-1.08 (inactive)	0.241	0.354 (inactive)	0.217 (inactive)	-0.406 (inactive)	0.0394 (inactive)	-0.299	-0.7 (inactive)	0.521 (inactive)	-0.167	-0.633	-0.582	-0.354	-0.117	-0.887	-1.36	-1.2 (inactive)	0.00787	0.00093	-0.423 (inactive)
C/C=C/CN(C(=O)C#Cc1ccccc1)[C@H](CO[Si](C)(C)C(C)(C)C)c1ccccc1	2.64 (inactive)	-0.324	0.567 (inactive)	-0.912 (inactive)	-0.509 (inactive)	-1.83 (inactive)	1.52	0.405 (inactive)	0.123 (inactive)	-0.373	-0.21	1.45	-0.488	-2.38	-3.4	2.31	1.37 (inactive)	-0.522	-0.0851	0.365 (inactive)
CCOC(=O)C1=C(C(=O)OCC)N(S(=O)(=O)CC[Si](C)(C)C)[C@H](c2ccccc2)CC1	-0.941 (inactive)	0.174	1.23 (inactive)	0.763 (inactive)	0.106 (inactive)	0.19 (inactive)	-0.405	-0.135 (inactive)	0.232 (inactive)	0.134	-2.6	-0.872	-2.78	-1.02	-4.13	3.63	-0.0617 (inactive)	-0.982	-3.04	0.571 (inactive)
COCC(=C=CC[C@@H](O)c1cccc(OCCO)c1)C[C@@H](O)COCc1ccccc1	1.63 (inactive)	1.24	8.33 (active)	-1.22 (inactive)	1.08 (inactive)	-2.47 (inactive)	1.31	-0.0404 (inactive)	-0.268 (inactive)	-1.62	1.06	1.08	1.41	1.16	0.34	0.638	0.362 (inactive)	0.539	0.532	0.244 (inactive)
CC=CC(O)C1C=CC2C(=O)N(C)C(=O)C2N1NC(=O)OC(C)(C)C (stereo not given)	-1.06 (inactive)	0.277	-0.597 (inactive)	0.43 (inactive)	-0.0501 (inactive)	0.556 (inactive)	-1.42	-0.798 (inactive)	-1.37 (inactive)	-1.22	-0.73	-0.604	-0.39	-0.354	-0.303	-1.55	-0.238 (inactive)	0.397	0.163	-0.383 (inactive)
COC(=O)[C@@]1(Cc2ccccc2)[C@@H]2[C@@H](CC(=O)[C@H]2CC(=O)C(=O)N(C)C)CN1C(=O)c1ccccc1	-0.655 (inactive)	0.0811	2.19 (inactive)	0.543 (inactive)	0.0132 (inactive)	0.738 (inactive)	-0.268	0.984 (inactive)	0.766 (inactive)	-0.461	0.258	-0.103	0.0925	-0.822	0.397	1.23	-0.239 (inactive)	0.209	-1.31	-0.658 (inactive)
C[C@H]1NC(=O)C([C@@H](C)OCc2ccccc2)NC(=O)[C@@]23C(=O)N[C@@H](Cc4ccccc4)C2[C@H](C)[C@@]2(C)O[C@H]2C3/C=C/C/C=C\CNC1=O (stereo not given in full)	-0.009 (inactive)	-0.0501	1.88 (inactive)	0.58 (inactive)	0.761 (inactive)	0.427 (inactive)	-0.104	-0.118 (inactive)	-1.16 (inactive)	-0.16	0.462	1.44	0.14	-0.0497	-0.23	0.817	0.346 (inactive)	0.0911	0.607	-0.214 (inactive)
O=C(NCCO)C1=C[C@H](Oc2ccccc2I)[C@@H](O)[C@H](NCc2ccc(F)cc2)C1	-1.76 (inactive)	-0.338	5.38 (inactive)	1.82 (inactive)	1.33 (inactive)	1.11 (inactive)	0.436	0.71 (inactive)	-0.89 (inactive)	-3.29	0.576	2.37	-0.793	-0.217	-1.26	-0.574	0.471 (inactive)	0.391	0.185	-1.45 (inactive)
C=CCC(OC(C)=O)[C@@H]1[C@@H](N(Cc2cc3ccccc3o2)C(=O)Cc2ccc(OC)cc2)c2cc(OCCCO)ccc2N1C(=O)Cc1ccc2ccccc2c1 (stereo not given in full)	-0.476 (inactive)	0.152	2.63 (inactive)	-0.005 (inactive)	1.35 (inactive)	0.308 (inactive)	0.638	-0.282 (inactive)	-0.427 (inactive)	1.21	0.583	0.592	-0.118	0.0786	-0.929	2.27	-0.315 (inactive)	0.00245	-0.692	-1.16 (inactive)
[N-]=[N+]=NCc1ccccc1C[C@]1(C(=O)N2CCOCC2)N=C(c2ccc(OCCCO)cc2)O[C@H]1c1ccccc1CN=[N+]=[N-]	0.341 (inactive)	1.15	17.5 (active)	3.97 (inactive)	2.79 (inactive)	1.15 (inactive)	1.02	-0.647 (inactive)	0.782 (inactive)	2.13	0.869	0.577	0.74	-1.47	-2.29	1.24	1.04 (inactive)	-1.18	0.233	-0.768 (inactive)
COc1cccc(OC)c1C(=O)O[C@H]1[C@@H]2OC(=O)[C@H](Cc3cccc(Br)c3)C/C=C/C[C@@H](Cc3cccc(Br)c3)C(=O)O[C@H]2[C@@H](OC)O[C@@H]1CO	-0.899 (inactive)	-0.0559	3.18 (inactive)	-0.0392 (inactive)	-1.53 (inactive)	0.581 (inactive)	0.0487	-0.443 (inactive)	-0.0533 (inactive)	0.955	-0.144	0.0726	-0.215	-2.6	-3.88	-3.42	-0.819 (inactive)	-0.735	-0.211	-0.952 (inactive)
CCCCC(O)C1C=CC2C(=O)N(C)C(=O)C2N1Nc1ccccc1 (stereo not given)	-1.37 (inactive)	0.165	-0.242 (inactive)	0.735 (inactive)	0.243 (inactive)	1.17 (inactive)	-1.35	-1.32 (inactive)	-3.48 (inactive)	-2.72	-0.961	-1.89	-0.595	-1.29	-0.419	-1.73	0.64 (inactive)	-0.16	0.402	-0.98 (inactive)
COCCOC(=O)N1C(=O)[C@@]2(c3cc(C#CC4=CCCCC4)ccc31)[C@H](C(=O)N1CCN(c3ncccn3)CC1)[C@H]1C(=O)O[C@H](c3ccccc3)[C@H](c3ccccc3)N1[C@@H]2c1ccccc1OCCO	2.23 (inactive)	0.297	1.65 (inactive)	0.256 (inactive)	-0.634 (inactive)	-0.227 (inactive)	2.05	-0.241 (inactive)	-2.24 (inactive)	-3.12	-0.793	1.36	-0.435	-1.24	-1.88	-0.0311	10.6 (active)	-0.645	-1.47	0.738 (inactive)
